Consider nine molecules from PubChem BioAssay (NCI).

Some test systems named below: MOLT-4 leukemia; SR leukemia; RPMI-8226 leukemia; OVCAR-8 ovarian; OVCAR-5 ovarian; SK-OV-3 ovarian; IGROV1 ovarian; OVCAR-3 ovarian; HS 578T breast; NCI/ADR-RES ovarian; T-47D breast; BT-549 breast; MDA-MB-435 melanoma; SW-620 colon; MCF7 breast; HCT-116 colon; HCC-2998 colon; KM12 colon.
What all share (test): NCI-60 one-dose screen, 48 h (100 = growth as untreated, 0 = no growth, -100 = all killed)
What all share (conditions): 10 µM unless noted

“And” between values parts separate entries of the source, which are not always exact repeats. Equal values may be shown once. About 83,000 compounds went through this panel and 20% of them were active in at least one assay; those are over-represented in the sample as a whole.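 Each cell line was grown in a 96-well plate and treated with one concentration of compound for 48 hours. Values below 10 were considered active.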 A number with no mark means an inactive call. The source made the active and inactive calls.

On to `O=C1c2ccccc2C(=O)N1N1CC1c1ccccc1` (stereo not drawn), for which the growth in the test on MOLT-4 leukemia was 83.5%; in the test on SR leukemia, 77.9%; with RPMI-8226 leukemia, 101%; in the test with OVCAR-8 ovarian, 112%; in the test on OVCAR-5 ovarian, 113%; in the test with SK-OV-3 ovarian, 102%. The growth was 95.4% with IGROV1 ovarian; 107% in the test on OVCAR-3 ovarian; 112% in the test on HS 578T breast; 104% with NCI/ADR-RES ovarian; 89.2% in the test on T-47D breast; 99% in the test on BT-549 breast. Further, the growth in the test with MDA-MB-435 melanoma is 102%; in the test on SW-620 colon it was 105%; in the test on MCF7 breast, 84.1%; in the test with HCT-116 colon, 95.4%; with HCC-2998 colon, 103%; with KM12 colon it was 104%.

As to `CC[C@H](C)[C@H]1O[C@]2(C=C[C@@H]1C)C[C@@H]1C[C@@H](C/C=C(\C)[C@@H](O[C@H]3C[C@H](OC)[C@@H](O[C@H]4C[C@H](OC)[C@@H](NC)[C@H](C)O4)[C@H](C)O3)[C@@H](C)/C=C/C=C3\CO[C@@H]4[C@H](O)C(C)=C[C@@H](C(=O)O1)[C@]34O)O2`, the growth in the test on MOLT-4 leukemia is -42.3% (active); with SR leukemia it was -32.4% (active); in the test on RPMI-8226 leukemia, -30.7% (active); in the test with OVCAR-8 ovarian it was 10.7%; in the test with OVCAR-5 ovarian it was -34.5% (active); in the test with SK-OV-3 ovarian, -36.6% (active). The growth is -31.9% (active) with IGROV1 ovarian; -68.8% (active) in the test with OVCAR-3 ovarian; -42.9% (active) in the test with HS 578T breast; 0.588% (active) with NCI/ADR-RES ovarian; -27.6% (active) with T-47D breast; 3.48% (active) in the test on BT-549 breast. Besides, the growth in the test on MDA-MB-435 melanoma is -83.4% (active); in the test with SW-620 colon, -68.1% (active); in the test with MCF7 breast, -85% (active); in the test with HCT-116 colon, -79% (active); with HCC-2998 colon it was -83.9% (active).

Turning to `COC(=O)C1=CCCN(C)C1`, the growth with MOLT-4 leukemia is 105% and 97.6%; in the test with SR leukemia, 99.7% and 110%; in the test with RPMI-8226 leukemia it was 106%; in the test with OVCAR-8 ovarian it was 105%; in the test on OVCAR-5 ovarian it was 94.9%; with SK-OV-3 ovarian it was 111% and 110%. Also, the growth in the test with IGROV1 ovarian is 102% and 145%; in the test on NCI/ADR-RES ovarian, 107% and 115%; in the test with T-47D breast, 101% and 113%; in the test with BT-549 breast it was 97.7%; with MDA-MB-435 melanoma, 98.9% and 96.1%; with SW-620 colon, 111% and 110%. The growth in the test with MCF7 breast is 96.1% and 101%; in the test on HCT-116 colon, 102% and 108%; with HCC-2998 colon, 102% and 124%; in the test with KM12 colon it was 117% and 109%.

Turning to `C[C@]12CCc3sc(Nc4ccc(OC(F)(F)F)cc4)nc3C1=CC[C@@H]1[C@@H]2CC[C@]2(C)C(=O)CC[C@@H]12`, the growth was 4.15% (active) in the test on MOLT-4 leukemia; 16.9% in the test on SR leukemia; 2.88% (active) with RPMI-8226 leukemia; 66.5% in the test with OVCAR-8 ovarian; 91.9% with OVCAR-5 ovarian; 69.9% in the test with SK-OV-3 ovarian. In addition, the growth in the test on IGROV1 ovarian was 93.6%; in the test on OVCAR-3 ovarian, 37.4%; in the test on HS 578T breast, 38.5%; with NCI/ADR-RES ovarian, 81.6%; with T-47D breast, 41.8%; with BT-549 breast it was 53.5%. Also, the growth is 77.6% with MDA-MB-435 melanoma; 43.3% in the test on SW-620 colon; 17.1% in the test with MCF7 breast; 7.77% (active) with HCT-116 colon; 96.5% with HCC-2998 colon; 53.5% in the test on KM12 colon.

Turning to `O=[N+]([O-])c1ccc(CI)cc1`, the growth with MOLT-4 leukemia is 14.7%; in the test with SR leukemia, 34.4%; in the test with RPMI-8226 leukemia it was 53.2%; in the test with OVCAR-8 ovarian, 84.4%; in the test with OVCAR-5 ovarian, 96.8%; with SK-OV-3 ovarian it was 116%. In addition, the growth in the test on IGROV1 ovarian was 115%; in the test on NCI/ADR-RES ovarian it was 70.9%; with T-47D breast, 73.3%; with BT-549 breast, 98.6%; with MDA-MB-435 melanoma, 90.4%; with SW-620 colon, 26.4%. Moreover, the growth was 21.7% in the test on MCF7 breast, 1.59% (active) with HCT-116 colon, 108% in the test with HCC-2998 colon and 106% in the test with KM12 colon.

With `O=C(O)C(Br)CBr` (stereo not drawn), the growth in the test on MOLT-4 leukemia was 87.7%; in the test on SR leukemia, 99%; in the test with RPMI-8226 leukemia it was 103%; with OVCAR-8 ovarian, 92.9%; in the test on OVCAR-5 ovarian it was 117%; with SK-OV-3 ovarian it was 101%. The growth with IGROV1 ovarian was 104%; in the test with OVCAR-3 ovarian, 106%; with HS 578T breast, 111%; in the test with NCI/ADR-RES ovarian, 101%; with T-47D breast, 89.6%; in the test on BT-549 breast, 100%. For the same molecule, the growth in the test on MDA-MB-435 melanoma was 103%; in the test on SW-620 colon, 105%; in the test with MCF7 breast, 87.9%; with HCT-116 colon, 94.8%; in the test on KM12 colon, 104%.

`CC[PH+](CC)CC.O=COC1OC([S-])C(OC=O)C(OC=O)C1OC=O.[Au+]` (stereo not drawn): the growth was -29.1% (active) in the test on MOLT-4 leukemia; -18.4% (active) with SR leukemia; -27.2% (active) in the test on RPMI-8226 leukemia; 1.43% (active) in the test on OVCAR-8 ovarian; -98.5% (active) in the test with OVCAR-5 ovarian; -45.5% (active) in the test on SK-OV-3 ovarian. The growth is -78.3% (active) in the test with IGROV1 ovarian; 14.5% in the test on HS 578T breast; 18.7% in the test with NCI/ADR-RES ovarian; -82.7% (active) with T-47D breast; -80.8% (active) in the test on BT-549 breast; -72.2% (active) with MDA-MB-435 melanoma. The growth in the test on SW-620 colon is -76.3% (active); with MCF7 breast it was -69.2% (active); in the test with HCT-116 colon, -50.3% (active); in the test with HCC-2998 colon, -90% (active).

Turning to `O=[N+]([O-])c1cc(Cl)c(Cl)c([N+](=O)[O-])c1Cl`, the growth was 13.3% in the test with MOLT-4 leukemia; 11.2% in the test with SR leukemia; 29.7% in the test on RPMI-8226 leukemia; 38.9% with OVCAR-8 ovarian; 107% in the test with OVCAR-5 ovarian; 105% with SK-OV-3 ovarian. For the same molecule, the growth was 28.9% in the test with IGROV1 ovarian; 10% in the test on OVCAR-3 ovarian; 106% in the test on HS 578T breast; 80% with NCI/ADR-RES ovarian; 0.463% (active) with T-47D breast; 96.8% in the test with BT-549 breast. The growth in the test with MDA-MB-435 melanoma is 89.3%; in the test with SW-620 colon, -61.9% (active); with MCF7 breast, 20.1%; in the test with HCT-116 colon it was -77.1% (active); in the test with HCC-2998 colon, 109%; with KM12 colon, 26%.

In the case of `O=C(Cc1ccccc1)NC(O)C(Cl)(Cl)Cl` (stereo not drawn), the growth in the test on MOLT-4 leukemia is 96.1%; in the test on SR leukemia, 101%; with RPMI-8226 leukemia it was 104%; with OVCAR-8 ovarian it was 96.1%; in the test on OVCAR-5 ovarian it was 111%; with SK-OV-3 ovarian, 106%. For the same molecule, the growth was 115% in the test on IGROV1 ovarian; 124% in the test on HS 578T breast; 107% in the test with NCI/ADR-RES ovarian; 110% in the test on T-47D breast; 96.8% in the test on BT-549 breast; 109% in the test on MDA-MB-435 melanoma. Besides, the growth with SW-620 colon was 117%; in the test on MCF7 breast it was 93.1%; in the test on HCT-116 colon, 107%; in the test on HCC-2998 colon, 110%; with KM12 colon, 119%.
